This is a sample that favours compounds with a hit; in the whole collection about 9.2% have one here.
ELG1 DNA repair: inhibitors of ELG1-dependent DNA repair in HEK293T cells. Potency, µM (top dose mostly 46.1 µM), without a hit: at the highest dose activity change, negative = inhibition, most hits filed as inhibitors. hit rate 2.3% among 330,000. HEK293T ELG1-luciferase reporter, luminescence, 16 h; DNA damage induced by 5-fluorouridine; also: % is scaled to controls: 0 for no effect and ±100 for the full control effect; nearly all actives have a fitted effect of over 55% in size
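Reporter activity after DNA damage by 5-fluorouridine is monitored. Compound-treated cells incubate 16 hr at 37 °C, then ONE-Glo is added for 30 min before luminescence reading.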
SMN2 splice up: SMN2 splice variant enhancement. HEK293 SMN2-luciferase splicing reporter, luminescence, 30-36 h. Potency, µM (titrated, usually from 46.1 µM), for inactives: at the highest dose activity change, positive = activation, hits mostly activators. hit rate 2.8% among 210,000. AID 1458; also: % of control where 0% means no effect; nearly all actives have a fitted effect of over 55% in size
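HEK293 cells carry an SMN2 […]–luciferase reporter in which exon 7 inclusion puts luciferase in frame. Cells were plated 10-12 h before compound addition, then incubated 30-36 h at 37C. ONE-Glo luminescence was read; sodium butyrate at 4.5 mM final served as control.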
FLuc modulator: counter-screen for miR-21 project: firefly luciferase inhibitors or activators; P08659; purified FLuc, Km substrates, luminescence inhibition; Potency, µM (series often up to 57.5 µM), for the others: at the top dose activity change, negative = inhibition, actives largely listed as inhibitors; hit rate 6.9% among 360,000;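 also: plate controls were vehicle for no effect and reference inhibitor for full effect; nearly all actives have a fitted effect of over 55% in size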
Target sequence (P08659 whole entry, looked up): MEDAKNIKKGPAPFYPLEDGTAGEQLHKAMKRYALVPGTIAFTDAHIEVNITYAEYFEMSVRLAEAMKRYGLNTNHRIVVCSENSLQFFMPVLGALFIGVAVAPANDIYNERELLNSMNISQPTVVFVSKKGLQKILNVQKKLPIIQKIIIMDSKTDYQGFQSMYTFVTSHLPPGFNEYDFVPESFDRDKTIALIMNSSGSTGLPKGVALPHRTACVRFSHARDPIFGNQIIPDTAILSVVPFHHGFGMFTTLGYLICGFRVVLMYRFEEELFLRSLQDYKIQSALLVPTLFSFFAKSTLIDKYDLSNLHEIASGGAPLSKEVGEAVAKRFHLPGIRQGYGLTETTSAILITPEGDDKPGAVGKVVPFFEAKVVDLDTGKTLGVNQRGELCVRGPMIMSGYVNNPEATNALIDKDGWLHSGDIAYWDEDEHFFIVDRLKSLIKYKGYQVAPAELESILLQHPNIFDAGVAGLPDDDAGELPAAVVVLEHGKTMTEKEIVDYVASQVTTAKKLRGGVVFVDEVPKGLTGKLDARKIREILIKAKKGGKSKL
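Purified P. pyralis luciferase (10nM final) with 10uM D-luciferin and 10uM ATP (Km levels) in 50mM Tris acetate pH 7.5, 10mM Mg acetate, 0.01% Tween-20, 0.05% BSA; qHTS 6-point titration, ~60 µM downward; luminescence read.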
ELG1 genotox: inducers of genotoxicity in HEK293T ELG1-luciferase cells. HEK293T ELG1-luciferase reporter, luminescence, 16 h. hit rate 1.3% among 330,000. Potency, µM (highest dose often 46 µM), inactives show at the top dose activity change, positive = activation, hits mostly activators; also: % of control where 0% means no effect; nearly all actives have a fitted effect of over 60% in size
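16 hr compound incubation (37 °C, 5% CO2) of HEK293T cells carrying luciferase-tagged ELG1; luciferase then measured by ONE-Glo luminescence after 30 min at RT.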
Rab9 promoter act: activates the Rab9 promoter; hit rate 2.8% among 320,000; Potency, µM (highest dose often 9.22 µM), without a hit: top-dose activation, negative = inhibition, hits mostly activators; Huh7 Rab9 promoter-luciferase reporter, luminescence, 24 h; also: % of control where 0% means no effect; nearly all actives have a fitted effect of over 60% in size
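Using Huh7 cells stably transfected with Rab9 promoter–luciferase, compounds were incubated 24 h at 37 °C, 5% CO2; luciferase luminescence was read 10 min after reagent addition.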
NPC1 prom act: activates the NPC1 promoter | Potency, µM (highest dose often 9.22 µM), without a hit: at the top dose activation, most hits filed as activators | Huh7 NPC1 promoter luciferase reporter, 24 h | hit rate 2.4% among 320,000 | AID 485313; also: % of control where 0% means no effect; nearly all actives have a fitted effect of over 60% in size
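Huh7 reporter cells (NPC1 promoter driving luciferase) are dosed with compound for 24 h at 37 °C, 5% CO2; luciferase detection reagent is then added and luminescence measured after 10 min at ambient temperature.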
* = called active by the depositor; [ ] = remark or other dose. Calls follow the shape of the dose curve; as a rule, active = well fitted curve in the direction sought with a large enough effect; inconclusive = small, poorly fitted or top-dose-only effect, or another doubt; inactive = no such curve, though single readings can be large; an effect the other way counts as inactive or inconclusive. Potency is read from the fitted curve at half-maximal effect.

C[N+]1(C)C[C@@H](O)C[C@@H]1C(=O)[O-] was read as SMN2 splice up -4.1%[20.6 µM].
Screening CCN(C(=O)CN1C(=O)S/C(=C\c2ccc(F)cc2)C1=O)C1CCS(=O)(=O)C1 (centres undefined) returned ELG1 DNA repair inconclusive, FLuc modulator inconclusive, ELG1 genotox 5.1%, Rab9 promoter act 20.5% and NPC1 prom act -0.1%.
CCOc1nc(NCCO)nc(Nc2ccccc2F)n1 was read as ELG1 DNA repair 11.0%, SMN2 splice up 15.2%, FLuc modulator -1.7%, ELG1 genotox 17.2%, Rab9 promoter act -3.6% and NPC1 prom act 1.5%.
Nc1nc(CSc2ccccn2)nc(Nc2ccccc2)n1 was read as ELG1 DNA repair inconclusive, SMN2 splice up 11.2µM*, FLuc modulator 9.53µM*, ELG1 genotox inconclusive, Rab9 promoter act 1.41µM* and NPC1 prom act 2.82µM*.
`COc1ccc(C(=O)Cn2c(N3CCOCC3)nc3c2c(=O)n(C)c(=O)n3C)cc1` gave ELG1 DNA repair 3.0%, SMN2 splice up -1.8%, FLuc modulator 0.0%, ELG1 genotox 0.0%, Rab9 promoter act 0.5% and NPC1 prom act -0.9%.
Screening CCCSC1=C(C#N)C2(CCCCC2)C(C#N)=C(N)N1 returned ELG1 DNA repair -23.6%, FLuc modulator 21.3µM*, ELG1 genotox -0.8%, Rab9 promoter act -7.3% and NPC1 prom act -0.5%.
Screening COC(=O)CSc1nnc(-c2cccc(NC(=O)c3ccc(C)cc3)c2)n1C returned ELG1 DNA repair 0.0%, SMN2 splice up -34.6%, FLuc modulator 23.9µM*, ELG1 genotox -1.6%, Rab9 promoter act -0.3% and NPC1 prom act 2.0%.
`COc1cc2c(cc1OC)-c1cc(NC3CCCC3)nc(=O)n1CC2` gave ELG1 DNA repair inconclusive, FLuc modulator -8.5%, ELG1 genotox inconclusive, Rab9 promoter act -4.3% and NPC1 prom act -1.2%.
`Cc1ccc(C)c(NC(=O)CCC(=O)N/N=C/c2cc([N+](=O)[O-])ccc2O)c1` gave ELG1 DNA repair 13µM*, FLuc modulator 0.2%, ELG1 genotox 1.1%, Rab9 promoter act 0.3% and NPC1 prom act -5.4%.
Screening CSc1ccc(CCNC(=O)Cn2c(C)c3cnn(-c4ccccc4)c(=O)c3c2C)cc1 returned SMN2 splice up 9.5% and FLuc modulator -1.1%.
For O=C(CN1C(=O)/C(=C/c2ccco2)SC1=S)Nc1ccc(C(=O)O)c(O)c1 the results were ELG1 DNA repair 19.0%, FLuc modulator 19µM*, ELG1 genotox 4.1%, Rab9 promoter act 2.1% and NPC1 prom act 0.4%.
`O=C(NC(=S)Nc1ccc2[nH]ncc2c1)c1ccccc1` gave ELG1 DNA repair inconclusive, SMN2 splice up 21.6%, FLuc modulator inconclusive, ELG1 genotox 15.5%, Rab9 promoter act inconclusive and NPC1 prom act inconclusive.
Screening Nn1c(SCc2ccccc2F)nnc1-c1ccccn1 returned ELG1 DNA repair inconclusive, FLuc modulator 15.1µM*, ELG1 genotox 18.3µM*, Rab9 promoter act 1.41µM* and NPC1 prom act 3.98µM*.
Cc1ccc2nc(-c3cccc(NC(=O)c4cccc5ccccc45)c3)oc2c1 was read as SMN2 splice up -9.2% and FLuc modulator 2.13µM*.
COc1ccc(-c2cc(C(=O)Nc3cc(C)nn3-c3ccccc3)no2)cc1 was read as ELG1 DNA repair 22.8%, SMN2 splice up 14.6%, FLuc modulator 13.5µM*, ELG1 genotox 2.4%, Rab9 promoter act -4.7% and NPC1 prom act -5.1%.
`O=C(Nc1nc2c(F)cc(F)cc2s1)c1ccc([N+](=O)[O-])o1` gave ELG1 DNA repair inconclusive, FLuc modulator 16.9µM*, ELG1 genotox -0.9%, Rab9 promoter act 1.58µM* and NPC1 prom act 2.24µM*.
For COc1ccc(C(=O)NCC(c2ccco2)N2CCc3ccccc32)c(OC)c1 (centres undefined) the results were ELG1 DNA repair inconclusive, FLuc modulator -1.7%, ELG1 genotox -28.6%, Rab9 promoter act -3.4% and NPC1 prom act -0.5%.
CC(=O)Nc1cccc(Oc2ccc(-c3noc(C)n3)cc2)c1 was read as ELG1 DNA repair inconclusive, SMN2 splice up 10µM*, FLuc modulator 12µM*, ELG1 genotox 9.2µM*, Rab9 promoter act 1.58µM* and NPC1 prom act 3.16µM*.
Screening Cc1ccc(NC(=S)NCCC2=CCCCC2)cc1 returned ELG1 DNA repair inconclusive, SMN2 splice up 20µM*, FLuc modulator inconclusive, ELG1 genotox 17.0%, Rab9 promoter act 3.55µM* and NPC1 prom act inconclusive.
CCc1ccc(-n2nc(C)c3c(C)cc(=O)n(CC(=O)Nc4cc(C)ccc4C)c32)cc1 was read as FLuc modulator -3.5%.
`Cc1ccsc1CN1CCc2nc(Nc3ccccc3)ncc2C1` gave FLuc modulator 12µM*.
Screening CCOc1ccc(N2CC(NC(=O)/C=C\c3ccc4c(c3)OCO4)CC2=O)cc1 (centres undefined) returned FLuc modulator -1.5%.
For COc1ccc(/C=N/NC(=O)c2cc(C(C)(C)C)[nH]n2)cc1COc1ccc(F)cc1F the results were ELG1 DNA repair 16.4µM*, SMN2 splice up -14.8%, FLuc modulator -13.9%, ELG1 genotox -16.5%, Rab9 promoter act -5.1% and NPC1 prom act -4.4%.
Screening Cc1ccn2c(=O)c(C(=O)NC3CCCCC3C)c(O)nc2c1 (centres undefined) returned ELG1 DNA repair 16.9%, FLuc modulator -4.0%, ELG1 genotox -0.3%, Rab9 promoter act 13.4% and NPC1 prom act 9.3%.
For COc1cc2c(-c3ccc(O)cc3)nc3c(c(C)nn3-c3ccccc3)c2cc1OC the results were ELG1 DNA repair 9.2µM*, SMN2 splice up -46.0%, FLuc modulator 1.5%, ELG1 genotox 2.3%, Rab9 promoter act -11.6% and NPC1 prom act -11.1%.
For Cc1cccc(-n2ncc3c(N4CCN(c5ccccc5)CC4)ncnc32)c1 the results were FLuc modulator -2.2%.
`CCc1ccc(NC(=O)Cn2nnc(C(=O)Nc3ccc(F)cc3)c2N)cc1` gave FLuc modulator 1.2%.

From PubChem
